# Screen size: about 420,000 compounds; about 64,000 (15%) were called active. Another 27% or so got no clear call; they are omitted. A selection follows. Unmarked numbers belong to inactive results. Calls come from the whole dose curve; as a rule, active = well fitted inhibition curve with a large enough effect; inconclusive = small, poorly fitted or top-dose-only effect; inactive = flat fitted curve, though single readings scatter.
# Assay: qHTS for Inhibitors of human tyrosyl-DNA phosphodiesterase 1 (TDP1): qHTS in cells in absence of CPT; note: nearly all actives have a fitted effect of over 55% in size
# Details: DT40 Tdp1-/- hTDP1 cells, no CPT, ATP luminescence, 48 h; activity change, negative = growth inhibition: at 46.2 µM (top of the series)
# How it was run: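 Stably hTDP1-transfected Tdp1-null chicken DT40 cells were treated with library compounds minus camptothecin and grown for at least 48 hr at 37 °C, after which cellular ATP was quantified by luminescence.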
# % is set by controls: 0 for no effect and ±100 for the full control effect; potency is the fitted concentration of half-maximal effect.
SMILES,"activity change, negative = growth inhibition [%]",Potency
Cc1noc(C)c1CCC(=O)N1CCCC(CO)(Cc2ccccc2)C1 (stereo not drawn),-5.73,–
O=C(Cn1c(=O)sc2ccccc21)Nc1nc2c(s1)CCCC2,-7.53,–
CCCCC(CCC(=O)Nc1ccc(C(=O)OCC)cc1)C(=O)O (stereo not drawn),-4.15,–
COc1cc(OC)cc(C(=O)OCC(=O)Nc2sccc2C(N)=O)c1,–,18.4 µM (active)
CC1CCCCC1NC(=O)/C(C#N)=C/C=C/c1ccccc1[N+](=O)[O-] (stereo not drawn),–,9.2 µM (active)
COc1ccccc1N1CC(C(=O)NCCN2C(=O)S/C(=C\c3cccnc3)C2=O)CC1=O (stereo not drawn),-19.7,–
CC1CN(Cc2ccco2)C(=S)N(c2ccccc2)C1=O (stereo not drawn),-2.45,–
COCCNc1ncnc2c1ncn2[C@H]1CN(CCN2CCOCC2)C[C@@H](CO)O1,-0.749,–
COCOc1cc(O)c(C(=O)/C=C/c2ccc(OCOC)c(OCOC)c2)c(OCOC)c1,–,23.1 µM (active)
CC(C)(O)C#Cc1ccc(CNC[C@H]2O[C@@H](n3cnc4c(=O)[nH]c(N)nc43)[C@H](O)[C@@H]2O)s1,2.14,–
CCCC(C)NC(=O)C1CCN(C(=O)C2CC(=O)N(c3ccc(C)cc3)C2)CC1 (stereo not drawn),-16.9,–
COc1cccc(Cn2c(=O)c(-c3ccccc3)nc3cnc(OC)nc32)c1,-1.76,–
CC(=O)Nc1ccc(S(=O)(=O)N2CCC(NC(=O)c3ccccc3)CC2)cc1,-9.1,–
COC(=O)c1cnc(Nc2cc(C)ccc2OC)c2ccccc12,2.44,–
Cc1cccc(CCNS(=O)(=O)c2ccc3c(c2)NC(=O)CO3)c1,-17.4,–
Cn1cnnc1SCC(=O)Nc1ccc(N2CCOCC2)cc1,7.4,–
CC(C)N1C(=O)C2C(C(=O)NC3CCCCC3)C3C=CC2(O3)C1C(=O)NC1CCCC1 (stereo not drawn),-1.95,–
O=C(NCc1ccc2c(c1)OCO2)c1ccc(Cl)s1,-26.7,–
CCn1cc(S(=O)(=O)c2cccc(C)c2)c(=O)c2cc(F)c(N3CCN(C)CC3)cc21,6.93,–
C#Cc1ccc([C@@H]2C=C(C(=O)O)O[C@H](OCCCCO)C2)cc1,-15.9,–
Cc1cccc(NC(=O)Cn2c(C(F)(F)F)nc3ccccc32)c1C,-20.7,–
O=C(NCCS(=O)(=O)NCc1ccc(F)cc1)c1ccccc1,-11.1,–
COc1cccc(C(=O)c2cc3ccc(O)cc3oc2=O)c1,-21.7,–

SMILES,"activity change, negative = growth inhibition [%]",Potency
Cc1cc(Oc2ccc(Cl)cc2)nc(SCC(=O)c2ccccc2)n1,–,23.1 µM (active)
COc1ccc(NC(=O)C2=CC(c3ccc(OC)c(OC)c3)=NS(=O)(=O)N2C)cc1,–,23.1 µM (active)
CC(C)OC(=O)c1c(NC(=O)c2ccco2)sc2c1CCCC2,2.44,–
C#CCOc1ccccc1/C=C1/C(=O)ON=C1C,–,14.6 µM (active)
COc1ccc(-c2onc(C)c2-c2ccc3c(c2)OCCO3)c(O)c1,–,18.4 µM (active)
N#CCC(=O)NC(=O)NCC1CC1,-5.15,–
O=c1cc(O)nc(SCc2ccccc2Cl)[nH]1,0.667,–
CC(=O)c1sc(N2C(=O)c3oc4ccccc4c(=O)c3C2c2ccc(C)cc2)nc1C (stereo not drawn),1.93,–
COCCCNC(=O)[C@H]1N2C(=O)c3ccccc3C2SC1(C)C (stereo partly drawn),0.674,–
O=C(N/N=C/c1cccc(OC(=O)c2ccc([N+](=O)[O-])cc2)c1)c1cccnc1,1.64,–
Cc1cc(C)c2[nH]c(=O)c(CN(Cc3ccccc3)C(=S)NCCCN(C)C)cc2c1,–,16.4 µM (active)
COc1cccc(/C=C2\SC(=N)N(c3ccc(F)cc3)C2=O)c1,-22.3,–
CN(CCC1CCOCC1)C(=O)CC1C(=O)NCCN1Cc1cccc(F)c1 (stereo not drawn),-6.27,–
O=C(CN1CCN(C(=O)c2ccco2)CC1)Nc1ccc2c(c1)OCO2,4.43,–
COc1ccc(-c2nc3ccccc3n2CCC(C)C)cc1OC,–,25.9 µM (active)
CCC(=O)OCc1c(C(F)(F)F)nn(C)c1Oc1cccc(C(F)(F)F)c1,16.5,–
CCOC(=O)c1cc(C(C)C)sc1NC(=O)COC(=O)c1nccnc1N,-25.3,–
NC(=O)c1cc(S(=O)(=O)NCCCc2ccco2)cs1,–,8.2 µM (active)
CCCCc1nc2ccc(F)cc2cc1C,0.145,–
CC(=O)c1cc(C#N)c(SCC(=O)C(C)(C)C)nc1C,–,3.16 µM (active)
COC(=O)c1ccc(NC(=S)NN2CCOCC2)cc1,13.8,–
COc1cccc(/C=N/NC(=O)c2[nH]nc3c2CCc2ccccc2-3)c1O,–,2.91 µM (active)
CN(CC(=O)Nc1ccccc1Cl)C(=O)COc1cccc2c1OC(C)(C)C2,-23.2,–

SMILES,"activity change, negative = growth inhibition [%]",Potency
Oc1ccc(-c2nnc(Nc3ccccc3)c3ccccc23)cc1,13.6,–
Cc1nc2ccc(C(=O)N3CCSCC3)cc2s1,-8.92,–
CCC(=O)N(CCc1ccccc1)Cc1cc2cc(C)ccc2[nH]c1=O,-19.6,–
Cc1ccc(CN2CCN(Cc3cccc(C)n3)CC2CCO)cc1 (stereo not drawn),-6.22,–
CCc1ccc(Oc2coc3cc(OC(=O)c4cc5ccccc5oc4=O)ccc3c2=O)cc1,-9.4,–
CC(=O)Cc1nsc(NC(=O)c2csc3c2CCCC3)n1,-18.5,–
Cc1c(CN2CCC(C)CC2)c(=O)n(-c2ccccc2)n1C,0.472,–
FC(F)(F)c1nc(-c2ccccc2)ncc1-c1nnnn1-c1ccccc1,–,16.4 µM (active)
COc1ccc(S(=O)(=O)NCCCc2ccccc2)cc1,-27.7,–
Nc1cc(N)nc(SCc2cccc(F)c2)n1,2.63,–
CCOc1ccc(S(=O)(=O)N2CCC(C(=O)OCc3ccc(OC)cc3)CC2)cc1,-10.8,–
COC(=O)c1ccc(COC(=O)c2cnccn2)cc1,-6.17,–
CC(C)OCCCNC(=O)c1cc(Sc2ccc(F)cc2)nc2ccccc12,-86.9,–
CN1CCN(S(=O)(=O)c2ccc(NC(=S)NC(=O)C3CC3)cc2)CC1,-7.98,–
Cc1ccc(/C=C/C(=O)O)cc1S(=O)(=O)N1CCC(Cc2ccccc2)CC1,4.06,–
Cc1cccc(C)c1NC(=O)CNC(=O)Cc1ccc(Br)cc1,-15.9,–
Cc1nn2c(=O)cc(COC(=O)c3ccc(NC(=O)C(C)(C)C)cc3)nc2s1,–,18.4 µM (active)
CCC1(C)Cc2c(sc3nc(SC)nc(N)c23)CO1 (stereo not drawn),-40,–
Oc1ccc(/C=N/NC2=NCCCCC2)c(O)c1,4.82,–
COc1ccc(NC(=O)CCCNC(=O)Cn2cnc3sc4c(c3c2=O)CCCC4)cc1OC,1.22,–
COc1cccc(NC(=O)CN2C(=O)c3ccccc3Sc3ncccc32)c1,–,18.4 µM (active)
CC1CC(C)CN(CC(=O)Nc2ccc(S(N)(=O)=O)cc2)C1 (stereo not drawn),-2.41,–

# Source: PubChem BioAssay AID686978 (National Center for Advancing Translational Sciences (NCATS), 2013)
